Our source for the outcome values is PubChem BioAssay AID1053126 (Broad Institute, 2014).

Results with a measured potency or affinity are listed apart. Activity calls are given as the source filed them.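 How the source made its calls: active means cell killing with a fitted half-effect concentration at or below twice the top valid dose; inconclusive means flat curve with 30 to 70 percent drop, or poor fit; inactive means the rest.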

The test in a line: HEK293T cell cytotoxicity, dose response, cytotoxicity control, ATP luminescence, cherry-pick, set 6 (AID 1053126). The conditions noted are these: HEK293T viability, CellTiter-Glo ATP luminescence, 72 h; series mostly up to 26 µM. (Cellular ATP, detected with luciferase, serves as a proxy for viable cell number.)
With `CC12CC(c3ccccc3O1)C(C(=O)OCc1ccccc1)C(=O)N2` (stereo not drawn), the call was inactive.
With `Nc1ccc2ccc3cccc[n+]3c2c1` the entry was “inactive”.
To `CC(C)OP(=O)(O)NC(=O)c1ccccc1` belongs “inactive”.
